# Laboratory results published in PubChem BioAssay (NCATS).
# Results filed as inconclusive are left out. Active and inactive are the calls of the source. Calls follow the shape of the dose curve; as a rule, active = well fitted curve in the direction sought with a large enough effect; inconclusive = small, poorly fitted or top-dose-only effect, or another doubt; inactive = no such curve, though single readings can be large; an effect the other way counts as inactive or inconclusive.
# How the values were obtained:
# [1] = Cell Viability - LYMP2-020 (AID 986); conditions: series mostly up to 92.2 µM; also: nearly all actives have a fitted effect of over 55% in size
# In short: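 Human lymphoblastoid cells, 2500/well, were pre-incubated 5 hr at 37 C, then exposed to compounds for 24 hr at 37 C in complete medium. Intracellular ATP was read by CellTiter-Glo luminescence, and AC50 was derived by Hill fitting of concentration-response data.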
# [2] = Cell Viability - LYMP2-022 (AID 987); conditions: LYMP2-022 lymphoblastoid cell viability; series mostly up to 92.2 µM; also: nearly all actives have a fitted effect of over 55% in size
# In short: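 Human lymphoblastoid cells, 2500/well, preincubated 5 hr at 37 C, then exposed to compounds over a concentration range for 24 hr at 37 C in complete medium. Viability read as intracellular ATP by CellTiter-Glo luminescence after 30 min at room temperature; AC50 from Hill fits.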
# [3] = Cell Viability - LYMP2-024 (AID 988); conditions: LYMP2-024 lymphoblastoid cell viability; series mostly up to 92.2 µM; also: nearly all actives have a fitted effect of over 60% in size
# In short: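 Human lymphoblastoid cells (2500/well) in complete medium were preincubated 5 hr at 37 C, then exposed to compounds for 24 hr at 37 C. Intracellular ATP was read by CellTiter-Glo luminescence; AC50 from Hill-equation fits of concentration-response data.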
# [4] = Cell Viability - LYMP2-026 (AID 989); conditions: LYMP2-026 lymphoblastoid cell viability, qHTS; series mostly up to 92.2 µM; also: nearly all actives have a fitted effect of over 50% in size
# In short: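 Human lymphoblastoid cells (2500/well) in complete medium were preincubated 5 hr at 37 C, then exposed to compounds for 24 hr at 37 C. Cellular ATP was read by CellTiter-Glo luminescence; AC50 from Hill-equation fits of concentration-response data.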
# [5] = Cell Viability - LYMP1-002 - Assay at 24 hr (AID 993); conditions: LYMP1-002 lymphoblastoid cells viability; series mostly up to 92.2 µM
# In short: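 Human lymphoblastoid LYMP1-002 cells, 2500/well in complete medium, were treated with compounds for 24 h at 37 C; intracellular ATP was read by CellTiter-Glo luminescence. AC50 values came from Hill-equation fits of qHTS concentration-response data.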
# [6] = Cell Viability - LYMP1-002 - Assay at 40 hr (AID 994); conditions: LYMP1-002 lymphoblastoid cell viability; series mostly up to 92.2 µM; also: nearly all actives have a fitted effect of over 60% in size
# In short: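 Human lymphoblastoid cells, 2500/well in complete medium, were preincubated 5 hr at 37 C, then exposed to compounds for 40 hr at 37 C. Intracellular ATP was read by CellTiter-Glo luminescence after 30 min at room temperature; AC50 from Hill-equation fits.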
# [7] = qHTS for inhibitors of ER calcium dysfunction: SERCaMP assay screened against the NCATS CANVASS Library (AID 1347393); conditions: SH-SY5Y GLuc-SERCaMP secretion, thapsigargin, luminescence; series mostly up to 76.6 µM; also: potency is read from the fitted curve at half-maximal effect; nearly all actives have a fitted effect of over 40% in size
# In short: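 SH-SY5Y GLuc-SERCaMP, 1000 cells/well, 4 h attach; cpd 16 h, 37C/5% CO2; thapsigargin (added as 6x 600 nM) 4 h; coelenterazine; luminescence. Reduced reporter release = ER Ca stabilization.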
# [8] = HPAF-II Cancer Cell Toxicity qHTS against the NCATS CANVASS Library (AID 1347346); conditions: HPAF-II viability, CellTiter-Glo ATP luminescence, 72 h; series mostly up to 38.3 µM; also: potency is read from the fitted curve at half-maximal effect; nearly all actives have a fitted effect of over 55% in size
# In short: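 HPAF-II cells were seeded at 1000 cells/well, allowed to settle for 4 h at 37 degrees C, then exposed to compounds in an 11-point series for 72 h. Viability was read by CellTiter-Glo luminescence.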
# [9] = Panc-1005 Cancer Cell Toxicity qHTS against the NCATS CANVASS Library (AID 1347349); conditions: Panc-1005 viability, CellTiter-Glo luminescence, 72 h; series mostly up to 38.3 µM; also: potency is read from the fitted curve at half-maximal effect; nearly all actives have a fitted effect of over 60% in size
# In short: (§1)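 Toxicity is measured over 72 h of compound exposure at 37 degrees C under 5% CO2. Each well holds 1000 cells, pre-incubated for 4 hours before dosing across an 11-point range. CellTiter-Glo luminescence gives viability.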
# [10] = Secretion counterscreen for inhibitors of the SERCaMP assay screened against the NCATS CANVASS Library (AID 1347390); conditions: SH-SY5Y constitutive GLuc secretion, luminescence, 20 h; series mostly up to 76.6 µM;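 also: light from luciferase secreted into medium read as a measure of general secretion; potency is read from the fitted curve at half-maximal effect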
# In short: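 Counterscreen identifying compounds that disrupt secretion, using SH-SY5Y cells with a constitutively secreted Gaussia luciferase reporter. A 20 h compound exposure (top 77 uM) precedes luminescent detection with coelenterazine.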
# [11] = Viability qHTS for inhibitors of the SERCaMP assay screened against the NCATS CANVASS Library (AID 1347400); conditions: SH-SY5Y SERCaMP cells viability, CellTiter-Glo, 48 h; series mostly up to 92.2 µM; also: potency is read from the fitted curve at half-maximal effect; nearly all actives have a fitted effect of over 70% in size
# In short: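 SH-SY5Y-GLuc SERCaMP MJH297-derived cells (1000 cells/well) were pre-incubated 4 h at 37C, then exposed to compounds for 48 h. Viability was read as CellTiter-Glo luminescence; bortezomib served as positive control.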
# [12] = Primary qHTS for inhibitors of nuclear receptor binding SET domain protein 2 (NSD2) in an isogenic RCH-ACV NSD2 p.E1099K mutant (9B) (AID 1645876); conditions: RCH-ACV NSD2 E1099K (9B) viability, CellTiter-Glo, 72 h; series mostly up to 44.9 µM; also: potency is read from the fitted curve at half-maximal effect; nearly all actives have a fitted effect of over 70% in size
# [13] = Primary qHTS for inhibitors of nuclear receptor binding SET domain protein 2 (NSD2) in an RCH-ACV wild type WT cells (2C) (AID 1645877); conditions: RCH-ACV (leukaemia line) NSD2 WT (2C) viability, CellTiter-Glo, 72 h; series mostly up to 44.9 µM; also: potency is read from the fitted curve at half-maximal effect; nearly all actives have a fitted effect of over 70% in size
# [14] = UWB1.289 Cancer Cell Toxicity qHTS against the NCATS CANVASS Library (AID 1347347); conditions: UWB1.289 viability, CellTiter-Glo luminescence, 72 h; series mostly up to 38.3 µM; also: potency is read from the fitted curve at half-maximal effect; nearly all actives have a fitted effect of over 60% in size
# In short: as §1
# [15] = target: Tumor susceptibility gene 101 protein (Homo sapiens) (UniProt Q99816); assay: qHTS Assay for Iinhibitors of HIV-1 Budding by Blocking the Interaction of PTAP/TSG101: Hit Validation (AID 651600); conditions: PTAP peptide/TSG101 UEV interaction, biochemical assay; series mostly up to 57.5 µM; also: nearly all actives have a fitted effect of over 70% in size
# Chain of Tumor susceptibility gene 101 protein (Homo sapiens) (Q99816 whole entry, looked up, the tested form may be a part): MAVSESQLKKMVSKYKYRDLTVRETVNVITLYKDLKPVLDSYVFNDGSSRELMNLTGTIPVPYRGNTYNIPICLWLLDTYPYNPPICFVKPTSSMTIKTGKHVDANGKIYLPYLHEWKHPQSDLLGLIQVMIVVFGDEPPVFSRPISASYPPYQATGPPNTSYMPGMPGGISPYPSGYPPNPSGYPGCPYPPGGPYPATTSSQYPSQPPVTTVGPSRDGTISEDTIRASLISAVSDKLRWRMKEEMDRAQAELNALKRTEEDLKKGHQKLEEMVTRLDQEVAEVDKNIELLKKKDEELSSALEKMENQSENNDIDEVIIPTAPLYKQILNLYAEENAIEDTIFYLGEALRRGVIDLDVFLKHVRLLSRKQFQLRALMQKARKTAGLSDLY
# In short: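 Displacement of a FITC-labeled PTAP-motif peptide (50 nM) from the Tsg101 binding domain (10 uM) was monitored by fluorescence polarization after a 20 min room-temperature incubation.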
smiles,measurement,setting,value
Oc1c(Cl)c(Cl)c(Cl)c(Cl)c1Cl,outcome,[1],inactive
same,outcome,[2],inactive
same,outcome,[3],inactive
same,outcome,[4],inactive
same,outcome,[5],inactive
same,Potency,[6],inactive
COc1ccc2c3c([nH]c2c1)C(C)=NCC3,Potency,[7],27.2 µM (active)
COc1ccc2c(c1)[nH]c1c(C)nccc12,Potency,[8],27.3 µM (active)
same,Potency,[9],30.6 µM (active)
same,Potency,[10],62.7 µM (active)
same,Potency,[11],27.8 µM (active)
same,Potency,[12],16.4 µM (active)
same,Potency,[13],8.2 µM (active)
C=C1[C@@H](C)[C@H]2[C@H](Cc3ccccc3)NC(=O)[C@]23OC(=O)/C=C/[C@H](O)CCC[C@@H](C)C/C=C/[C@H]3[C@@H]1O,Potency,[14],5.94 µM (active)
C=CCN1CCC2(C)c3cc(O)ccc3CC1C2C (stereo not given),outcome,[15],inactive
